ChEMBL document CHEMBL1961873, “Compounds: GSK PKIS; Assays: Nanosyn kinase panel” (2012)
Several values for one entry are separate records, joined by “and”; a condition that tells them apart may be missing. Identical values can stand only once.

Assays:
[1] = target: RAC-alpha serine/threonine-protein kinase (Homo sapiens) (UniProt P31749); details: at 0.1 µM
[2] = target: RAC-alpha serine/threonine-protein kinase (Homo sapiens) (UniProt P31749); details: at 1 µM
[3] = target: RAC-beta serine/threonine-protein kinase (Homo sapiens) (UniProt P31751); details: at 0.1 µM
[4] = target: RAC-beta serine/threonine-protein kinase (Homo sapiens) (UniProt P31751); details: at 1 µM
[5] = target: RAC-gamma serine/threonine-protein kinase (Homo sapiens) (UniProt Q9Y243); details: at 0.1 µM
[6] = target: RAC-gamma serine/threonine-protein kinase (Homo sapiens) (UniProt Q9Y243); details: at 1 µM
[7] = target: G protein-coupled receptor kinase 6 (Homo sapiens) (UniProt P43250); details: at 0.1 µM
[8] = target: G protein-coupled receptor kinase 6 (Homo sapiens) (UniProt P43250); details: at 1 µM
[9] = target: T1, Rhodopsin kinase GRK7 (Homo sapiens) (UniProt Q8WTQ7); details: at 0.1 µM
T1 sequence (whole entry): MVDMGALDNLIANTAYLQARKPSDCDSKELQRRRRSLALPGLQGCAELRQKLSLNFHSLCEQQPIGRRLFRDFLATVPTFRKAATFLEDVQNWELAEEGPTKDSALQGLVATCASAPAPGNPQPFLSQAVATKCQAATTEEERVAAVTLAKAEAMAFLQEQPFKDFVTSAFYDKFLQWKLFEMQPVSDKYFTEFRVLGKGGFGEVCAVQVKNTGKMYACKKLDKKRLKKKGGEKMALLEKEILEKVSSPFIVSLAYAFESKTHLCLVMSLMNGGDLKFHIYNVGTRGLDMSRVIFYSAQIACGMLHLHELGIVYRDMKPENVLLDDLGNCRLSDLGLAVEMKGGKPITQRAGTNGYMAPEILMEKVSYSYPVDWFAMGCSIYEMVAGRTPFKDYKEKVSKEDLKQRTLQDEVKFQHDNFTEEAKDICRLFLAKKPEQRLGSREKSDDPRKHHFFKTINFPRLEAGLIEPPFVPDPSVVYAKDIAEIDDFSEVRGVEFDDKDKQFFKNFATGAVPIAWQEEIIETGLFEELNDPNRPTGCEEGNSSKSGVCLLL

[10] = target: T1, Rhodopsin kinase GRK7 (Homo sapiens); details: at 1 µM
[11] = target: Serine/threonine-protein kinase MRCK alpha (Homo sapiens) (UniProt Q5VT25); details: at 0.1 µM
[12] = target: Serine/threonine-protein kinase MRCK alpha (Homo sapiens) (UniProt Q5VT25); details: at 1 µM
[13] = target: Serine/threonine-protein kinase MRCK beta (Homo sapiens) (UniProt Q9Y5S2); details: at 0.1 µM
[14] = target: Serine/threonine-protein kinase MRCK beta (Homo sapiens) (UniProt Q9Y5S2); details: at 1 µM
[15] = target: Ribosomal protein S6 kinase alpha-5 (Homo sapiens) (UniProt O75582); details: at 0.1 µM
[16] = target: Ribosomal protein S6 kinase alpha-5 (Homo sapiens) (UniProt O75582); details: at 1 µM
[17] = target: Ribosomal protein S6 kinase alpha-4 (Homo sapiens) (UniProt O75676); details: at 0.1 µM
[18] = target: Ribosomal protein S6 kinase alpha-4 (Homo sapiens) (UniProt O75676); details: at 1 µM
[19] = target: Ribosomal protein S6 kinase beta-1 (Homo sapiens) (UniProt P23443); details: at 0.1 µM
[20] = target: Ribosomal protein S6 kinase beta-1 (Homo sapiens) (UniProt P23443); details: at 1 µM

Chain of G protein-coupled receptor kinase 6 (Homo sapiens) (P43250 whole entry, looked up): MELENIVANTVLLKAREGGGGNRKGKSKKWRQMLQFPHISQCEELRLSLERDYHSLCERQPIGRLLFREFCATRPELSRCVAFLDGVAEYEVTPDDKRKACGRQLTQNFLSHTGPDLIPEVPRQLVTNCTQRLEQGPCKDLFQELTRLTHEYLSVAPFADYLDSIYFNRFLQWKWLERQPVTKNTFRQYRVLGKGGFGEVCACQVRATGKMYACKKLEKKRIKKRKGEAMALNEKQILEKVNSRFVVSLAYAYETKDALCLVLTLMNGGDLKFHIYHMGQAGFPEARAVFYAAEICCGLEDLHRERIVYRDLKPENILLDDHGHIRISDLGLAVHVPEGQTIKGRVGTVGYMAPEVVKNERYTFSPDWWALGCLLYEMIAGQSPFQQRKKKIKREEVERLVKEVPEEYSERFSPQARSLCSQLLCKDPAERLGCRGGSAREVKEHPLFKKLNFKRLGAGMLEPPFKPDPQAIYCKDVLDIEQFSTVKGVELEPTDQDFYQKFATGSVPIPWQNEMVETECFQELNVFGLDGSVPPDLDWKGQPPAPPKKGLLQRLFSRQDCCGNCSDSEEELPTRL
Chain of Ribosomal protein S6 kinase alpha-4 (Homo sapiens) (O75676 whole entry, looked up): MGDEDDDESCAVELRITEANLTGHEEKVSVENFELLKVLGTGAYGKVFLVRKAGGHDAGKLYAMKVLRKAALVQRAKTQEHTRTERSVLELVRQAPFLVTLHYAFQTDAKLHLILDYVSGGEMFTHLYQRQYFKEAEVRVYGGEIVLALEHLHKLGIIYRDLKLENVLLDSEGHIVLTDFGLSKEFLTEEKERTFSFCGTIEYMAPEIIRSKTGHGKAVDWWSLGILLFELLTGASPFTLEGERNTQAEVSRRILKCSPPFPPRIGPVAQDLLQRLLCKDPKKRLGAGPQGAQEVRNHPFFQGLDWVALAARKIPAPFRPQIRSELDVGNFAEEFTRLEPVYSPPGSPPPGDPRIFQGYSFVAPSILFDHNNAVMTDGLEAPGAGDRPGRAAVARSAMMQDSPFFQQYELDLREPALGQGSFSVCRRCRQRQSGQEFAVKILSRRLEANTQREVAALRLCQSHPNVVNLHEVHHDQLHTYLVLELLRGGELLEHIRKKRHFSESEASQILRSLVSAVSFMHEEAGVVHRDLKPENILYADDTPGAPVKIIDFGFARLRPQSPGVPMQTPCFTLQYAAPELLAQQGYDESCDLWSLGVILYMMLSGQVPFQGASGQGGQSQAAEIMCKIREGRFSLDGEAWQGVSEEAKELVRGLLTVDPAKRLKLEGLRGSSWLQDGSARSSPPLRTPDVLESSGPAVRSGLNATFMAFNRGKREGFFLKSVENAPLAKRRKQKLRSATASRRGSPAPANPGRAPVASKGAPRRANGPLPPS
Chain of Serine/threonine-protein kinase MRCK alpha (Homo sapiens) (Q5VT25 whole entry): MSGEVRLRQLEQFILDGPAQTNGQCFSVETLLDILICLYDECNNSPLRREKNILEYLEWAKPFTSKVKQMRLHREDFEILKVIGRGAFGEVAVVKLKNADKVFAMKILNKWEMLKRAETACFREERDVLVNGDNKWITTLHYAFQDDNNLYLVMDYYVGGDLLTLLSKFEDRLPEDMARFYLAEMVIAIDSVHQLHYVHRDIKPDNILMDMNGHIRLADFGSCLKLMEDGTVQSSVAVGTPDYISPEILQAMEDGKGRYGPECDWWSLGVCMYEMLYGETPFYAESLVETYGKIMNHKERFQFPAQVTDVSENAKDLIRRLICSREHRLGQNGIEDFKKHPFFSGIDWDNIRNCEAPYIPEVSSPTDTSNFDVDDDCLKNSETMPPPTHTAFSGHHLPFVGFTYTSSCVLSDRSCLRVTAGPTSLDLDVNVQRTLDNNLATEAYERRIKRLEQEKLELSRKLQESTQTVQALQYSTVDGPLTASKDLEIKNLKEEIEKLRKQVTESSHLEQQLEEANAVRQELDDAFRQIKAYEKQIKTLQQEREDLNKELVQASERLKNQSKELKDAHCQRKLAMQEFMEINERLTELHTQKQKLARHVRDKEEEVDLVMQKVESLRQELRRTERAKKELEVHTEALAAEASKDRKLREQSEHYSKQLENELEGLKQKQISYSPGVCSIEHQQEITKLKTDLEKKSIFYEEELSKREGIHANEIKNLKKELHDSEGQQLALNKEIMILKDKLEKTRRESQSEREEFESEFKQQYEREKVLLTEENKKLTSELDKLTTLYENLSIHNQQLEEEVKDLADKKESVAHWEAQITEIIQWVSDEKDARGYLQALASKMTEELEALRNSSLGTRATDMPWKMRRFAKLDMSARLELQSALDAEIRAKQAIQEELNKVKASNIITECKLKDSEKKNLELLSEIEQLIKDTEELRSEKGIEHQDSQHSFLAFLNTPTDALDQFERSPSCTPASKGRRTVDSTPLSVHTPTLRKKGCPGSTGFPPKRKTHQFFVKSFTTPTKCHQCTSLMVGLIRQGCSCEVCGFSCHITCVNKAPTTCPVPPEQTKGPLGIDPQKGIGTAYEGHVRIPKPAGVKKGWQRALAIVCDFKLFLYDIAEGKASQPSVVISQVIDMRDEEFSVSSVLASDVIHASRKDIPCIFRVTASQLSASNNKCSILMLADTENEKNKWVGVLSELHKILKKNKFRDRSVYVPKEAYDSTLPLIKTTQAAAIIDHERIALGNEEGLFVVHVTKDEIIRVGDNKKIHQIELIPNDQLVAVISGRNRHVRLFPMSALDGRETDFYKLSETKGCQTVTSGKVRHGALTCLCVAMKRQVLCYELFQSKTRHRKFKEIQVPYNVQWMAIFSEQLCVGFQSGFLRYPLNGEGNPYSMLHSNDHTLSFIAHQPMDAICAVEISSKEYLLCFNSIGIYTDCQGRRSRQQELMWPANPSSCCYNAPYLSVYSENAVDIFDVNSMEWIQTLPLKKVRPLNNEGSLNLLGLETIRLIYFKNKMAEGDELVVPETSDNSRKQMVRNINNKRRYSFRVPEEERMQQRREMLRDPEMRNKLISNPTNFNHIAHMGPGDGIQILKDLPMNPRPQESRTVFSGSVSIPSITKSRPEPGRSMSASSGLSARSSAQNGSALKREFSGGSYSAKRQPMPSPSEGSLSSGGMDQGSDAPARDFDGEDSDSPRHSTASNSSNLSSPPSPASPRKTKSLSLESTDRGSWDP
Chain of RAC-beta serine/threonine-protein kinase (Homo sapiens) (P31751 whole entry): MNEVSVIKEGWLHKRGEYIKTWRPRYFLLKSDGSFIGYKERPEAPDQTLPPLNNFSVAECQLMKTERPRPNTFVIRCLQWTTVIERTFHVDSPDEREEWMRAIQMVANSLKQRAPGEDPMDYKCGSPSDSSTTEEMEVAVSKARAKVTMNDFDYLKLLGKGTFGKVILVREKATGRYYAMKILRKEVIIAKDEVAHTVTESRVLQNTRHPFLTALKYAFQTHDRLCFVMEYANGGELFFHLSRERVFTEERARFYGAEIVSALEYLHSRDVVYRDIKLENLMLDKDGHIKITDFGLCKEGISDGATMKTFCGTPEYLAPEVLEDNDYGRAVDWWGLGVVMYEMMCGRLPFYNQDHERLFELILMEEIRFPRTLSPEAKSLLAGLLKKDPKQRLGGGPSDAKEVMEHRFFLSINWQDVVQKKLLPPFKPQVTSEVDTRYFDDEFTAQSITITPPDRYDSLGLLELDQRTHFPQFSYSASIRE
Chain of RAC-gamma serine/threonine-protein kinase (Homo sapiens) (Q9Y243 whole entry): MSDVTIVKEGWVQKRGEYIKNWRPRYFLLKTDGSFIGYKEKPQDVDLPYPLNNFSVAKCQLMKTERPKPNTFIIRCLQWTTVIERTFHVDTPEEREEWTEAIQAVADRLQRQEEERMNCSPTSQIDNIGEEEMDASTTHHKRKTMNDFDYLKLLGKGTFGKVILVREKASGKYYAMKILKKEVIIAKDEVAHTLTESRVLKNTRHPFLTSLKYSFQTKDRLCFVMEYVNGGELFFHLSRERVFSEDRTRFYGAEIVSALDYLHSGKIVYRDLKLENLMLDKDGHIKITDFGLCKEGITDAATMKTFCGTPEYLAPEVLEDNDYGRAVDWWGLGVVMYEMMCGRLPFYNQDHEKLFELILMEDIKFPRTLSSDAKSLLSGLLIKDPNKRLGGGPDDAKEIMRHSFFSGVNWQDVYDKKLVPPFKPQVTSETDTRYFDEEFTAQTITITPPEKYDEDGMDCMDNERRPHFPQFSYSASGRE
Chain of Ribosomal protein S6 kinase beta-1 (Homo sapiens) (P23443 whole entry, looked up): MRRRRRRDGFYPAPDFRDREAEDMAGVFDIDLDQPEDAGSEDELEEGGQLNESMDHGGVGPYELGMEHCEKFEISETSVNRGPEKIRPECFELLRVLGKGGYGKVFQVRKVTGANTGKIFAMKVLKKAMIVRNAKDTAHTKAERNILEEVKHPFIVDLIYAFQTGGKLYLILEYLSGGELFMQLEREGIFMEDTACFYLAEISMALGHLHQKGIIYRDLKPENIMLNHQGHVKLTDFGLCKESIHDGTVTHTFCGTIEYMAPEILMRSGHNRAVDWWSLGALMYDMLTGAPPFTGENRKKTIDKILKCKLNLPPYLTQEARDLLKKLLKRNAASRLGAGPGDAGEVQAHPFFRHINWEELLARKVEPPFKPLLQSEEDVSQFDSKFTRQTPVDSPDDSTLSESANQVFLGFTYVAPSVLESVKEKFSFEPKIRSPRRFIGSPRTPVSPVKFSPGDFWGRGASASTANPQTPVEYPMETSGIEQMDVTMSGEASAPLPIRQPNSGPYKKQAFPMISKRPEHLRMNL
Chain of RAC-alpha serine/threonine-protein kinase (Homo sapiens) (P31749 whole entry): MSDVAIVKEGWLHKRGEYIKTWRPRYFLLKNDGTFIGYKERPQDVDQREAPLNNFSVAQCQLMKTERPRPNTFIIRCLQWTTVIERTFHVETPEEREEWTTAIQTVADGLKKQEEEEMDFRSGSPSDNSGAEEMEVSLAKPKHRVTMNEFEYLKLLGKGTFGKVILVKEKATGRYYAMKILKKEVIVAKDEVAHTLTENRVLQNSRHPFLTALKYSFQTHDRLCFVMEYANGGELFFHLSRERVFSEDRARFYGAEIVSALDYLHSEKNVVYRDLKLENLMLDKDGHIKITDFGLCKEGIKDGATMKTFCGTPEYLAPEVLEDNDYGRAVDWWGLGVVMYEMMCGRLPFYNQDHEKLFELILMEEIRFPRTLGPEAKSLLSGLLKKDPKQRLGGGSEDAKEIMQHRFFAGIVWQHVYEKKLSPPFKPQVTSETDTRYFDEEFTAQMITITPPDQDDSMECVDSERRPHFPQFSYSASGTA

Structure (SMILES)	inhibition [1]	inhibition [2]	inhibition [3]	inhibition [4]	inhibition [5]	inhibition [6]	inhibition [7]	inhibition [8]	inhibition [9]	inhibition [10]	inhibition [11]	inhibition [12]	inhibition [13]	inhibition [14]	inhibition [15]	inhibition [16]	inhibition [17]	inhibition [18]	inhibition [19]	inhibition [20]
NC(=O)c1ccc2c(-c3ccnc(NCCCO)n3)c(-c3ccc(F)cc3)nn2c1	0.79%	-0.47%	1.62%	1.08%	1.04%	2.17%	0.86%	2.38%	1.93%	4.08%	0.04%	2.55%	0.29%	2.28%	11.4%	8.01%	1.44%	2.05%	1.72%	1.46%
c1cnn2ncc(-c3ccnc(NCCCN4CCOCC4)n3)c2c1	0.48%	0.29%	1.29%	1.85%	1.38%	1.68%	4.92%	3.86%	20.1%	15.5%	-0.89%	-2.56%	0.55%	3.84%	6.61%	6.41%	5.88%	7.41%	2.05%	2.73%
CCCNc1cccc(-n2ncc3c(N/N=C/c4ccncc4)ncnc32)c1	0.34%	-0.51%	0.22%	-0.08%	-0.05%	-1.08%	3.49%	3.97%	2.68%	4.45%	1.31%	5.18%	-0.11%	0.92%	-4.25%	-2.6%	1.74%	2.6%	1.2%	8.74%
COc1ccccc1-c1cc(/C=C2\C(=O)Nc3ncc(Br)cc32)cc(Br)c1O	0.67%	0.15%	1.96%	2.36%	1.93%	0.61%	5.35%	30.3%	28.7%	57.2%	-0.66%	-2.56%	-0.06%	-0.72%	3.42%	1.75%	1.76%	6.3%	2.51%	2.75%
CN1CCN(Cc2ccc(-c3cc4ncnc(Nc5ccc(OCc6cccc(F)c6)c(Cl)c5)c4s3)o2)CC1	2.3% and 0.84%	0.33% and 0.82%	1.77% and 3.25%	4.18% and 1.52%	0.53% and 1.8%	4.32% and 3.89%	-0.68% and 8.35%	-0.78% and 9.33%	9.19% and 5.43%	0.67% and 9.84%	-1.39% and -0.36%	-3.23% and 2%	-0.68% and -0.01%	-1.28% and -0.15%	7.37% and 3.64%	6.3% and 5.71%	1.66% and 2.85%	1.25% and 4.7%	0.39% and 0.55%	1.79% and 5.31%
CS(=O)(=O)CCNCc1ccc(-c2ccc3ncnc(Nc4ccc(OCc5cccc(C(F)(F)F)c5)cc4)c3c2)o1	0.68%	0.01%	0.73%	1.64%	0.95%	2.79%	6.2%	3.84%	8.32%	0.47%	1.26%	5.01%	0.69%	2%	4.18%	3.88%	1.66%	2.03%	1.39%	3.25%
NS(=O)(=O)c1ccc(N/N=C2\C(=O)Nc3cccc(CCc4ccncc4)c32)cc1	0.52%	0.04%	-0.35%	0.27%	0.45%	1.65%	0.11%	1.61%	7.3%	5.05%	-0.78%	-0.69%	0.54%	0.31%	-0.75%	-0.48%	0.37%	2.61%	0.08%	-0.48%
COc1cc(N2CCN(C(C)C)CC2)ccc1Nc1nc(Nc2cccc(F)c2C(=O)O)c2cc[nH]c2n1	0.12%	0.67%	1.27%	1.08%	0.73%	2.08%	6.59%	10.8%	3.79%	5.95%	-0.32%	1.08%	-1.28%	0.34%	2.89%	3.87%	0.48%	2.67%	1.22%	2.81%
O=C(Nc1n[nH]c2nnc(-c3cccnc3)cc12)C1CC1	-0.73%	-0.67%	-0.56%	0.1%	-0.57%	5.03%	3.53%	0.48%	2.31%	-1.4%	2.61%	-0.69%	0.62%	0.7%	-1.47%	-0.64%	-0.31%	0.76%	-0.26%	0.25%
CS(=O)(=O)Nc1ccc(-c2ccc3c(NC(=O)C4CC4)n[nH]c3c2)cc1	1.74%	2.3%	1.58%	4.27%	3.61%	0.93%	2.24%	1.55%	5.28%	2.36%	-0.45%	-1.86%	-0.12%	1.45%	3.35%	5.67%	-1%	3.37%	2.17%	2.83%
Fc1cccc(COc2ccc(Nc3ncncc3C#Cc3ccccc3)cc2Cl)c1	0.45%	1.07%	1.28%	1.61%	0.72%	1.12%	7.01%	9.97%	5.2%	9.23%	-0.09%	2.32%	-0.25%	0.29%	3.88%	4.33%	2.46%	4.37%	1.71%	2.17%
COc1ccc(-c2nn3ncccc3c2-c2ccnc(Nc3ccc(F)c(F)c3)n2)cc1	0.52%	2.13%	1.56%	1.42%	1.4%	2.01%	7.85%	10.1%	6.45%	7.95%	0.67%	4.1%	-0.01%	-0.11%	3.92%	6.45%	3.37%	4.5%	1.91%	2.58%
Nc1nonc1-c1nc2cnccc2n1C1CC1	1.26% and -2.25%	8.06% and 5.34%	2.53% and -2.31%	5.04% and 2.15%	1.66% and -2.03%	6.38% and 2.16%	0.65% and 3.64%	6.46% and 11.6%	-3.85% and 3.25%	-0.48% and 7.79%	4.84% and 5.86%	35.7% and 40%	7.62% and 9.27%	41% and 42.7%	75.6% and 71.7%	82.3% and 76.5%	44.6% and 48.9%	75.1% and 74.5%	66.6% and 68.6%	89.3% and 88.8%
